Experimental data as given in PubChem BioAssay (Tox21).
Where “and” joins values, the source holds several entries; their conditions need not be identical. Equal entries are not always repeated. Inconclusive results are not listed. Where a call stands in place of a potency, no number is given. Some compounds were tested as several samples or in several runs, with calls that do not always agree. Calls of active or inactive are those of the source. Calls come from the whole dose curve.

Assay: Nuclear factor erythroid 2-related factor 2/antioxidant responsive element (Nrf2/ARE) small molecule agonists: luciferase reporter gene qHTS assay in human keratinocytes (AID 1919969); note: nearly all actives have a fitted effect of over 35% in size
Potency is the fitted concentration of half-maximal effect.

SMILES: Nc1cc(Cl)c(N)c(Cl)c1
- Potency: 68 µM (active) and inactive

SMILES: CC(=O)Nc1ccccc1
- Potency: inactive

SMILES: CCCCCCCCCCCCCC[N+](C)(C)Cc1ccccc1
- Potency: inactive

SMILES: COC1=CC(=O)C[C@@H](C)[C@]12Oc1c(Cl)c(OC)cc(OC)c1C2=O
- Potency: inactive

SMILES: CC1=CC[C@H]2C[C@@H]1C2(C)C
- Potency: inactive

SMILES: C=CC(C)(C)C
- Potency: inactive

SMILES: CCCCCCCCCCCCO
- Potency: inactive and 67.8 µM (active)

SMILES: CCCCCCCCCCCCCC(=O)O
- Potency: inactive

SMILES: CC(C)Cc1ccccc1
- Potency: inactive

SMILES: O=C(c1ccccc1)c1ccc(O)c(O)c1O
- Potency: inactive

SMILES: Cc1cccc([N+](=O)[O-])c1C
- Potency: inactive

SMILES: NC(=O)N1c2ccccc2C=Cc2ccccc21
- Potency: inactive

SMILES: CS(=O)(=O)OCCCCOS(C)(=O)=O
- Potency: inactive

SMILES: N=C(N)c1ccc(OCCCCCOc2ccc(C(=N)N)cc2)cc1
- Potency: inactive

SMILES: CCCCCC1=CCCC1=O
- Potency: inactive

SMILES: CNC[C@H](O)[C@@H](O)[C@H](O)[C@H](O)CO
- Potency: inactive

SMILES: C[Si](C)(C)O[Si](C)(C)C
- Potency: inactive

SMILES: c1cc(-c2ccncc2)ccn1
- Potency: inactive

SMILES: O=C1c2c(O)cccc2Cc2cccc(O)c21
- Potency: inactive

SMILES: COC(=O)CCC(=O)OC
- Potency: inactive

SMILES: COC(=O)[C@H]1[C@H]2C[C@@H]3c4[nH]c5cc(OC)ccc5c4CCN3C[C@H]2C[C@@H](OC(=O)c2cc(OC)c(OC)c(OC)c2)[C@@H]1OC
- Potency: inactive

SMILES: C[C@]12CC[C@@H]3c4ccc(O)cc4CC[C@H]3[C@@H]1CC[C@@H]2O
- Potency: inactive

SMILES: O=C(Nc1ccccc1SSc1ccccc1NC(=O)c1ccccc1)c1ccccc1
- Potency: 4.88 µM (active) and 6.11 µM (active)

SMILES: COC(=O)c1cccc(C(=O)OC)c1
- Potency: inactive

SMILES: Nc1ccc(S(=O)(=O)c2ccc(N)cc2)cc1
- Potency: inactive and 27.3 µM (active)

SMILES: O=C(O)C(=O)O
- Potency: inactive

SMILES: CN(C)CCCN
- Potency: inactive

SMILES: O=Cc1ccc(CO)o1
- Potency: inactive

SMILES: OC(CCl)CCl
- Potency: inactive

SMILES: O=C(c1ccccc1)C(O)c1ccccc1 (stereo unspecified)
- Potency: inactive

SMILES: CCOc1ccc(NC(C)=O)cc1
- Potency: inactive

SMILES: O=C1CCCCCN1
- Potency: inactive

SMILES: CCCCCCCCC
- Potency: inactive

SMILES: Cc1ccc([N+](=O)[O-])c(C)c1
- Potency: 1.93 µM (active) and inactive

SMILES: CC(C)(C)C1CCC(O)CC1 (stereo unspecified)
- Potency: inactive

SMILES: CC(C)c1ccc(C(C)C)cc1
- Potency: inactive

SMILES: CC(=O)c1ccc(S(=O)(=O)NC(=O)NC2CCCCC2)cc1
- Potency: inactive

SMILES: c1ccc2c(c1)ccc1ccccc12
- Potency: inactive

SMILES: CC1(C)C(=O)N(Cl)C(=O)N1Cl
- Potency: inactive

SMILES: CC1(C)O[C@@H]2C[C@H]3[C@@H]4C[C@H](F)C5=CC(=O)CC[C@]5(C)[C@H]4[C@@H](O)C[C@]3(C)[C@]2(C(=O)CO)O1
- Potency: inactive

SMILES: NC1CCCCC1
- Potency: inactive

SMILES: CCCCCCCCCCCC[N+](C)(C)Cc1ccccc1
- Potency: inactive

SMILES: C=C[C@@]1(C)CC(=O)[C@]2(O)[C@@]3(C)[C@@H](O)CCC(C)(C)[C@@H]3[C@H](O)[C@H](OC(C)=O)[C@@]2(C)O1
- Potency: inactive

SMILES: CCCCCCCCCCCCc1ccccc1O
- Potency: inactive

SMILES: C[C@]12C=CC(=O)C=C1CC[C@@H]1[C@@H]2[C@@H](O)C[C@@]2(C)[C@H]1CC[C@]2(O)C(=O)CO
- Potency: inactive

SMILES: C#CC1(O)CC[C@H]2[C@@H]3CCC4=CCCC[C@@H]4[C@H]3CC[C@@]21C (stereo partly specified)
- Potency: inactive

SMILES: CCc1nc(N)nc(N)c1-c1ccc(Cl)cc1
- Potency: inactive

SMILES: CCCCCCCCCCCCCC[N+](C)(C)C
- Potency: inactive

SMILES: CCC(=O)O
- Potency: inactive

SMILES: Clc1ccccn1
- Potency: inactive

SMILES: C[C@](N)(Cc1ccc(O)c(O)c1)C(=O)O
- Potency: inactive

SMILES: OC[C@@H](O)[C@H](O)[C@H](O)[C@@H](O)CO
- Potency: inactive

SMILES: CC(=O)CC/C=C(\C)CCC=C(C)C
- Potency: inactive

SMILES: O=C1O[C@H]([C@H](O)CO)C(O)=C1O
- Potency: inactive

SMILES: Nc1nc2ncc(CNc3ccc(C(=O)N[C@@H](CCC(=O)O)C(=O)O)cc3)nc2c(=O)[nH]1
- Potency: inactive

SMILES: COc1c(Cl)c(Cl)c(Cl)c(Cl)c1Cl
- Potency: inactive

SMILES: CC(C)NCC(O)c1ccc(O)c(O)c1 (stereo unspecified)
- Potency: inactive

SMILES: Oc1c(Cl)cc(Cl)cc1Sc1cc(Cl)cc(Cl)c1O
- Potency: 6.13 µM (active) and inactive

SMILES: C=C(C)C1CC=C(C)CC1 (stereo unspecified)
- Potency: inactive

SMILES: C=CCOC(=O)CC(C)C
- Potency: inactive

SMILES: CC(O)CN(CCN(CC(C)O)CC(C)O)CC(C)O (stereo unspecified)
- Potency: inactive

SMILES: COC(=O)/C=C\C(=O)OC
- Potency: inactive

SMILES: O=C(OCc1ccccc1)c1ccccc1O
- Potency: 48.2 µM (active) and 54.5 µM (active)

SMILES: CC1=CCC2CC1C2(C)C (stereo unspecified)
- Potency: inactive

SMILES: CCO[Si](CCC#N)(OCC)OCC
- Potency: inactive

SMILES: CCC(Cc1c(I)cc(I)c(N)c1I)C(=O)O (stereo unspecified)
- Potency: inactive

SMILES: O=[N+]([O-])c1cc(C(F)(F)F)ccc1Cl
- Potency: inactive

SMILES: C=CCCCCCCCCCC
- Potency: inactive

SMILES: C=C(C)C(=O)OCC(CC)(COC(=O)C(=C)C)COC(=O)C(=C)C
- Potency: inactive

SMILES: CC(=O)O[C@]1(C(C)=O)CC[C@H]2[C@@H]3C[C@H](C)C4=CC(=O)CC[C@]4(C)[C@H]3CC[C@@]21C
- Potency: inactive

SMILES: COCC(C)N (stereo unspecified)
- Potency: inactive
